Measurements as given in PubChem BioAssay (NCI).
About 79,000 compounds went through this panel and 15% of them were active in at least one assay; those are over-represented in the sample as a whole. Calls of active or inactive are those of the source. Cut-off read from the data, not from the text of the source: active = growth inhibition above about 70%; inactive = the rest.

How the values were obtained:
[1] = NCI Yeast Anticancer Drug Screen. Data for the rad50 strain (AID 155);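 note: 0% = growth of vehicle-only cultures of the same strain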; conditions: S. cerevisiae rad50 strain growth inhibition, active compounds read high
Procedure, shortened: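 Yeast carrying a defined DNA repair defect were exposed to test compounds, and growth was compared with vehicle-treated controls to give percent inhibition.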

[2] = NCI Yeast Anticancer Drug Screen. Data for the mec2-1 strain (AID 157); conditions: S. cerevisiae mec2-1 strain, active compounds read high
Procedure, shortened: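 Using mec2-1 yeast: add compound, measure growth, express inhibition versus vehicle-treated cultures.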

[3] = NCI Yeast Anticancer Drug Screen. Data for the sgs1 mgt1 strain (AID 161);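 note: 0% = growth of cultures given vehicle only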; conditions: S. cerevisiae sgs1 mgt1 strain, active compounds read high
Procedure, shortened: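 Compounds are added to genetically altered yeast, and growth is compared with cultures given vehicle alone to give percent inhibition.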

[4] = NCI Yeast Anticancer Drug Screen. Data for the cln2 rad14 strain (AID 165);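 note: 0% = growth equal to vehicle treated cultures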; conditions: S. cerevisiae cln2 rad14 strain, active compounds read high
Procedure, shortened: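 Yeast strain cln2 rad14, bearing defects in cell cycle control and DNA repair, serves as the test system; values reflect growth inhibition compared with vehicle.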

[5] = NCI Yeast Anticancer Drug Screen. Data for the bub3 strain (AID 167); conditions: S. cerevisiae bub3 mutant strain, active compounds read high
Procedure, shortened: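 Compounds were applied to a genetically altered yeast strain carrying a cell-cycle control defect. Growth inhibition was scored against vehicle-treated controls.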

[6] = NCI Yeast Anticancer Drug Screen. Data for the mlh1 rad18 strain (AID 175); conditions: S. cerevisiae mlh1 rad18 strain growth inhibition, active compounds read high
Procedure, shortened: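 Steps: expose repair-defective yeast to compound; measure growth; express inhibition against vehicle-treated controls.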

[7] = at 5.0 µM (retest, dose inferred, filed as 0.5)
[8] = at 50.0 µM (retest, dose inferred, filed as 5.0)

Measured: growth inhibition

CCC(=O)OCC(=O)c1ccc(-c2ccccc2)cc1
inactive: [1]; [7] -9% | [1]; [8] -20% | [1]; at 50.0 µM -5.1% | [2]; [7] -8% | [2]; [8] 1% | [2]; at 50.0 µM -3.7% | [3]; [7] -2% | [3]; [8] 18% | [3]; at 50.0 µM 3% | [4]; [7] 33% | [4]; [8] -56% | [4]; at 50.0 µM -5.4% | [5]; [7] 36% | [5]; [8] 10% | [5]; at 50.0 µM 57.1% | [6]; [7] -8% | [6]; [8] 1% | [6]; at 50.0 µM -1.05%

CCC[CH2][Sn]([CH2]CCC)([S]/C(C#N)=N/N=C/c1ccc(N(C)C)cc1)[S]/C(C#N)=N/N=C/c1ccc(N(C)C)cc1
inactive: [1]; [7] 57% | [2]; [7] 66% | [3]; [7] 52% | [4]; [7] 40% | [5]; [7] 64%
active: [1]; [8] 98% | [1]; at 50.0 µM 97% | [2]; [8] 98% | [2]; at 50.0 µM 92.5% | [3]; [8] 98% | [3]; at 50.0 µM 95.8% | [4]; [8] 94% | [4]; at 50.0 µM 95% | [5]; [8] 99% | [5]; at 50.0 µM 95.8% | [6]; [7] 72% | [6]; [8] 98% | [6]; at 50.0 µM 95.9%

CC(N)C(O)c1ccc2ccc3ccccc3c2c1 (stereo not given)
inactive: [1]; [7] -35% | [1]; at 50.0 µM 63.7% | [2]; [7] 0% | [2]; at 50.0 µM 3.65% | [3]; [7] 0% | [3]; at 50.0 µM 64.8% | [4]; [7] -13% | [4]; [8] 36% | [4]; at 50.0 µM 38.7% | [5]; [7] 6% | [5]; at 50.0 µM 66.9% | [6]; [7] 11% | [6]; at 50.0 µM 58.1%
active: [1]; [8] 96% | [2]; [8] 96% | [3]; [8] 96% | [5]; [8] 97% | [6]; [8] 98%

CC(C)c1ccc2nc3ccc(C(=O)NCCN4CCN(c5ccccc5)CC4)cn3c(=O)c2c1
active: [1]; [8] 97% | [2]; [8] 98% | [3]; [8] 99% | [4]; [8] 97% | [5]; [8] 98% | [6]; [8] 97%
inactive: [1]; [7] 18% | [1]; at 50.0 µM 12.1% | [2]; [7] -9% | [2]; at 50.0 µM 16.6% | [3]; [7] 18% | [3]; at 50.0 µM 13.2% | [4]; [7] 3% | [4]; at 50.0 µM -7.8% | [5]; [7] 14% | [5]; at 50.0 µM -7.5% | [6]; [7] 4% | [6]; at 50.0 µM 5.15%

CCCOc1ccc(-c2nc(-c3ccc(N=Cc4ccc(N(CCOS(C)(=O)=O)CCOS(C)(=O)=O)cc4C)cc3)cs2)cc1
inactive: [1]; [7] 13% | [2]; [7] 7% | [3]; [7] 8% | [3]; at 50.0 µM 46.5% | [4]; [7] 7% | [4]; [8] 53% | [4]; at 50.0 µM 24.6% | [5]; [7] -3% | [5]; [8] 2% | [5]; at 50.0 µM 37% | [6]; [7] 50%
active: [1]; [8] 82% | [1]; at 50.0 µM 84.7% | [2]; [8] 83% | [2]; at 50.0 µM 76.8% | [3]; [8] 89% | [6]; [8] 95% | [6]; at 50.0 µM 92.4%

CSc1cc(C(=O)O)nc(N)n1
inactive: [1]; [7] 4% | [1]; [8] -4% | [1]; at 50.0 µM -5.65% | [2]; [7] 6% | [2]; [8] 0% | [2]; at 50.0 µM 5% | [3]; [7] 5% | [3]; [8] -1% | [3]; at 50.0 µM -21.6% | [4]; [7] 8% | [4]; [8] -1% | [4]; at 50.0 µM 28.1% | [5]; [7] 3% | [5]; [8] -4% | [5]; at 50.0 µM -17.1% | [6]; [7] 4% | [6]; [8] -4% | [6]; at 50.0 µM -12.3%

c1coc(C2=Nc3cccc4cccc(c34)N2)c1
inactive: [1]; [7] 6% | [1]; at 50.0 µM 50.5% | [2]; [7] 5% | [2]; [8] 62% | [2]; at 50.0 µM 10.3% | [3]; [7] 36% | [4]; [7] 4% | [4]; [8] 65% | [4]; at 50.0 µM 32.5% | [5]; [7] 5% | [5]; at 50.0 µM 36.4% | [6]; [7] -13% | [6]; at 50.0 µM 54.6%
active: [1]; [8] 84% | [3]; [8] 81% | [3]; at 50.0 µM 76.7% | [5]; [8] 94% | [6]; [8] 96%

CN(C)C(=O)SC1=C(c2c(Cl)cccc2Cl)C(=O)c2ccccc21
active: [1]; [8] 74% | [2]; at 50.0 µM 74.5% | [3]; [8] 80% | [3]; at 50.0 µM 89.7% | [4]; at 50.0 µM 87.8% | [5]; [8] 71% | [5]; at 50.0 µM 85.9% | [6]; [7] 82% | [6]; [8] 93% | [6]; at 50.0 µM 82.8%
inactive: [1]; [7] 41% | [1]; at 50.0 µM 66.3% | [2]; [7] 32% | [2]; [8] 69% | [3]; [7] 53% | [4]; [7] 33% | [4]; [8] 61% | [5]; [7] 32%

CC([N+](=O)[O-])C1(O)C(=O)c2cccc3cccc1c23 (stereo not given)
active: [2]; [8] 100% | [3]; [8] 96% | [4]; at 50.0 µM 76.7% | [5]; [8] 91% | [6]; [8] 86% | [6]; at 50.0 µM 74.5%
inactive: [1]; [7] -7% | [1]; [8] 55% | [1]; at 50.0 µM 64.2% | [2]; [7] 0% | [2]; at 50.0 µM 58.5% | [3]; [7] 11% | [3]; at 50.0 µM 42.2% | [4]; [7] 4% | [4]; [8] 42% | [5]; [7] 14% | [5]; at 50.0 µM 68.8% | [6]; [7] 26%

OC1(C2CCCCC2)c2ccccc2Cc2ccccc21
inactive: [1]; [7] 6% | [2]; [7] 13% | [3]; [7] 12% | [4]; [7] -1% | [5]; [7] 9% | [6]; [7] 7%
active: [1]; [8] 80% | [1]; at 50.0 µM 97.2% | [2]; [8] 76% | [2]; at 50.0 µM 98% | [3]; [8] 93% | [3]; at 50.0 µM 96.4% | [4]; [8] 86% | [4]; at 50.0 µM 95.4% | [5]; [8] 90% | [5]; at 50.0 µM 96.8% | [6]; [8] 90% | [6]; at 50.0 µM 97%
